The campaign covered roughly 290,000 compounds. About 570 (0.2%) were called active. Roughly 1% stayed inconclusive and do not appear here. No stated cut-off is given here; in the data, active means inhibition mostly above about 51% (no sharp cut-off); inconclusive means no clear call, values can overlap the other calls; inactive means mostly below about 53%. For the sample, actives were picked, then their nearest neighbours and some compounds at random.
Target: Voltage-dependent N-type calcium channel subunit alpha-1B (Homo sapiens) (UniProt Q00975)
Sequence (Q00975 whole entry, looked up): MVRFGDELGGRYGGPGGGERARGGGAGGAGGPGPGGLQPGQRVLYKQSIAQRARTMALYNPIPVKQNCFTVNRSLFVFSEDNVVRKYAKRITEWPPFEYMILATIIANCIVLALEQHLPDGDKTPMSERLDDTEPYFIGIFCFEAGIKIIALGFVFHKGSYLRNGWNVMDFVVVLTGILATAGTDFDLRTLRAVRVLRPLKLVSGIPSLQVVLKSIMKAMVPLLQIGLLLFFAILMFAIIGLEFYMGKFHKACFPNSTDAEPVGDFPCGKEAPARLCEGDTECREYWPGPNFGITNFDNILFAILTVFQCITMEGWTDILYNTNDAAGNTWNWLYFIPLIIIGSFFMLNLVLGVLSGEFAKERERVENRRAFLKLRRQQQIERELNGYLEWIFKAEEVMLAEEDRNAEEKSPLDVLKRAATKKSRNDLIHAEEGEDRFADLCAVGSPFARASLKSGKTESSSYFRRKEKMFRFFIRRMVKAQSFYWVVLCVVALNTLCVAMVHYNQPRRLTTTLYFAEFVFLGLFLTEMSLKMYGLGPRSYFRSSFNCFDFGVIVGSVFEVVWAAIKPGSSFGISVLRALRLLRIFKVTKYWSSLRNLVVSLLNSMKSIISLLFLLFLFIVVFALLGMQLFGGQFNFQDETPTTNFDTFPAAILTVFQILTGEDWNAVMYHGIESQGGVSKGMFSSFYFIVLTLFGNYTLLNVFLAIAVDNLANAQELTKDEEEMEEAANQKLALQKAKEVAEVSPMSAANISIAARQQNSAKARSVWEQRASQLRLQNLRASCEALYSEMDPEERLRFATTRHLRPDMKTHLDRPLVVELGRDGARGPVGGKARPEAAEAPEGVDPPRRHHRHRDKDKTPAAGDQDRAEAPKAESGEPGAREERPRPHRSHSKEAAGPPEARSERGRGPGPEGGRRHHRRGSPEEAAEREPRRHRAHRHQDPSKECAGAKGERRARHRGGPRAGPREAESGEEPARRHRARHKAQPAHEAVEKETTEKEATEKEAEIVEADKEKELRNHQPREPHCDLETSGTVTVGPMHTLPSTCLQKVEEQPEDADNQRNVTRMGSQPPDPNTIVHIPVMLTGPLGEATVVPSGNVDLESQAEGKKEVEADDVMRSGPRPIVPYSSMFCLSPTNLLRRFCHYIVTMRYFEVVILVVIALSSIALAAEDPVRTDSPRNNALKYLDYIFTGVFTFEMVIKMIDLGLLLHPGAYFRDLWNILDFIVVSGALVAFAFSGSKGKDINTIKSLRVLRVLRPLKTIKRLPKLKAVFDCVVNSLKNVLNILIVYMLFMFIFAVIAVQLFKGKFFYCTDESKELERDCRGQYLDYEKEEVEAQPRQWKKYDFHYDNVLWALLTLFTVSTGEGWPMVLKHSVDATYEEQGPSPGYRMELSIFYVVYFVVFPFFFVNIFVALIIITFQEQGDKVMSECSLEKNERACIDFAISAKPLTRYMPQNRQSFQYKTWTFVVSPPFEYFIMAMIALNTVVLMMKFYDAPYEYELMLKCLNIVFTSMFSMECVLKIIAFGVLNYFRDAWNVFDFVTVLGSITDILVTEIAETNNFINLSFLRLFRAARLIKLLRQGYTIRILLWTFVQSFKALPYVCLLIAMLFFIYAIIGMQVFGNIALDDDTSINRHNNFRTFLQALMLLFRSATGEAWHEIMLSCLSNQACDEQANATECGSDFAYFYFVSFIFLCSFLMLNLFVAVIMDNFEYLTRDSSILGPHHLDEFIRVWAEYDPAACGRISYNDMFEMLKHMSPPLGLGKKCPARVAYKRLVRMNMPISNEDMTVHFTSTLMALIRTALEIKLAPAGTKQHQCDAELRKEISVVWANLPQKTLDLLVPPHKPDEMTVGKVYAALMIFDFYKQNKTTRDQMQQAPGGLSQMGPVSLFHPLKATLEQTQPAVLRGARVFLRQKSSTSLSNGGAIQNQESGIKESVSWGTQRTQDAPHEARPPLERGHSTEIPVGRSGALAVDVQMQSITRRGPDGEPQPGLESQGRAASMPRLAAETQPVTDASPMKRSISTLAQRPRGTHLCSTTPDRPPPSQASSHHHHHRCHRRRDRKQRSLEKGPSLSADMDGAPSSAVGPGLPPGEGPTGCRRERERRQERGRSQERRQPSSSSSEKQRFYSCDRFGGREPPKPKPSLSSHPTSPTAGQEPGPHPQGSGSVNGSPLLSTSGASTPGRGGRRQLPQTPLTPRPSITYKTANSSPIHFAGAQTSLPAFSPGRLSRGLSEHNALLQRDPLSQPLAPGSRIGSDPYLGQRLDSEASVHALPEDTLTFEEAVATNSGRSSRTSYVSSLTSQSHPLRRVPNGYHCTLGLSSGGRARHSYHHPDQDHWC
Test: inhibitors of Mint1-CaV2.2 protein interaction, biochemical, HTRF (AID 2073)
Settings: at 20 µM, stronger effect = higher value
[1] = measured here: average of repeat tests

SMILES	inhibition	inhibition [1] [%]
COc1ccc(C2Nc3cccc4cccc(c34)N2)cc1Br	25.7% (inactive)	–
Cc1ccc(CNC(=O)c2ccc(S(=O)(=O)Nc3c(C)n(C)n(-c4ccccc4)c3=O)cc2)cc1	0.9% (inactive)	–
Cc1ccc(N=C2NC(=O)/C(=C\c3ccco3)S2)cc1	58.4% (inactive)	6.9
O=C(NC1CCC(O)CC1)c1cc(-c2ccco2)nc2ccccc12 (stereo unspecified)	51.2% (active)	50.3
C=C1CCC[C@]2(C)C[C@H]3OC(=O)C(CN(Cc4ccc(OC)c(OC)c4)CC(C)O)[C@H]3CC12 (stereo partly specified)	6.9% (inactive)	–
Cc1ccc(-c2nc(C=Nc3ccccc3)c(O)o2)cc1	-6.2% (inactive)	–
Cc1ccc(C(=S)NCS(=O)(=O)c2ccc(C)cc2)cc1	28% (inactive)	–
CN1CCN(S(=O)(=O)c2ccc(Cl)cc2)CC1	5.7% (inactive)	–
O=C(Nc1nnc(C2CC2)s1)C1CC(=O)N(c2ccc3c(c2)OCCO3)C1 (stereo unspecified)	12.6% (inactive)	–
CC(C)c1csc(CN2CCC(CO)(Cc3cccc(F)c3)CC2)n1	-1.1% (inactive)	–
O=C1NN(c2cccc(Br)c2)C(=O)/C1=C/c1ccc(-c2cc([N+](=O)[O-])ccc2O)o1	61.4% (active)	–
O=C(N/N=C/c1ccc(O)cc1O)c1ccc(CN2C(=O)c3cccc4cccc2c34)cc1	69.5% (active)	–
CC(=O)c1cccc(NC(=O)NNC(=O)c2ccc(-c3ccccc3)cc2)c1	22.1% (inactive)	–
NS(=O)(=O)c1ccc(N=Nc2c(O)ccc3ccccc23)cc1	64.4% (active)	–
COC(c1ccccc1)c1nnc(CCC(=O)NCc2ccc3ncccc3c2)o1 (stereo unspecified)	50% (active)	–
O=c1cc(O)c2sc(Nc3cccc(C(F)(F)F)c3)nc2[nH]1	66.6% (active)	–
N=C1C(c2nc3ccccc3s2)=C(O)CN1NC(=O)c1ccccc1[N+](=O)[O-]	14.9% (inactive)	–
O=C(Nc1ccccc1)c1ccc2nc(-c3ccco3)c(-c3ccco3)nc2c1	57.1% (inactive)	-4.3
COc1ccc(OC)c(NC(=O)CCC(=O)N(Cc2ccc(OC)c(OC)c2)c2nccs2)c1	0.5% (inactive)	–
Fc1ccccc1N1CCN(C2CCCN(Cc3ccccc3C(F)(F)F)C2)CC1 (stereo unspecified)	-0.4% (inactive)	–
COC(=O)C1C(=O)NC(SC)=C(C#N)C1c1ccccc1F (stereo unspecified)	8% (inactive)	–
O=C(Nc1nc(-c2ccco2)c(-c2ccco2)s1)C1CCC1	58.1% (inactive)	1.4
COc1ccc(CNC(=O)Cn2nc([N+](=O)[O-])c(Br)c2C)cc1	2.9% (inactive)	–

SMILES	inhibition	inhibition [1] [%]
CCc1ccc2nc(NC(=O)c3ccc(N4C(=O)CCC4=O)cc3)sc2c1	32.1% (inactive)	–
Cc1ccn2c(Nc3ccccc3)c(-c3ccccn3)nc2c1	21.1% (inactive)	–
CC1CN(C(=O)CCCN2C(=O)c3ccccc3C2=O)CC(C)O1 (stereo unspecified)	-7.3% (inactive)	–
O=S(=O)(c1ccc(Cl)cc1)N1CCCCCC1	13.9% (inactive)	–
CC(=O)c1sc(NC(=O)CCN2C(=O)c3ccccc3C2=O)nc1C	14.5% (inactive)	–
O=C(COc1ccccc1Cl)Nc1ccc(CN2CCOCC2)cc1	-4.3% (inactive)	–
Cc1ccc(-n2ncc3c2CCCC3NC(=O)CCn2ccnc2C)cc1C (stereo unspecified)	-3.7% (inactive)	–
Cc1ccc(C)c(N2CCN(C(=O)c3ccc4nc(-c5ccco5)c(-c5ccco5)nc4c3)CC2)c1	56.6% (inactive)	15.5
COc1nc2ccccc2nc1OC	-4.1% (inactive)	–
c1ccc2c(c1)CCN(CCCNc1nc3ccccc3n3cnnc13)C2	50.8% (active)	–
O=C(OCc1cc(=O)n2c(n1)sc1ccccc12)c1ccc(O)cc1O	60.2% (active)	–
COc1cc(/C=C(\C#N)c2nc(-c3cc4ccccc4oc3=O)cs2)ccc1O	23.3% (inactive)	–
OCCN1CCN(c2ncnc3c2sc2nc(N4CCOCC4)c4c(c23)CCC4)CC1	3.4% (inactive)	–
O=C1N/C(=C/c2ccc(N3CCOCC3)o2)C(=O)N1c1ccccc1	44.8% (inactive)	–
CC1CCN(CC(=O)Nc2cccc(Cl)c2)CC1	-2.2% (inactive)	–
Cc1cc(C)c(NC(=S)N(Cc2cccnc2)Cc2ccco2)c(C)c1	0.6% (inactive)	–
CCc1ccc(NC(=O)Cn2nnc(C(=O)NCc3cccs3)c2N)cc1	26.5% (inactive)	–
O=C(NNc1nc(-c2ccccc2)cs1)c1ccc(F)cc1	60% (inactive)	-6.1
O=C1N=C(N2CCCC2C(=O)O)S/C1=C\c1ccco1 (stereo unspecified)	95.1% (active)	–
CC(C)CC(=O)Nc1nnc(SCC(=O)NCc2ccc3c(c2)OCO3)s1	6% (inactive)	–
O=C1c2cccc3c(N4CCCCC4)ccc(c23)C(=O)N1CCO	24.6% (inactive)	–
Cc1ccccc1/C=C1\SC(=S)N(/N=C/c2cc([N+](=O)[O-])ccc2O)C1=O	5.4% (inactive)	–
CCOC(=O)C1=C(Cc2ccc(C)cc2)C(=O)c2ccccc2C1=O	36% (inactive)	–

SMILES	inhibition	inhibition [1] [%]
CCOC(=O)c1cc2c(=O)n3ccccc3nc2n(Cc2ccco2)c1=NC(=O)c1ccc(OC)cc1OC	66.1% (active)	–
CCOC(=O)C1CCCN(C(=O)c2ccc3nc(-c4ccc(OC)c(OC)c4)c(-c4ccc(OC)c(OC)c4)nc3c2)C1 (stereo unspecified)	10.2% (inactive)	–
Cc1ccc(/C=C2\SC(=S)N(/N=C/c3cc([N+](=O)[O-])ccc3O)C2=O)o1	73.2% (active)	–
CCOc1ccccc1-n1c(SCC(N)=O)nnc1-c1ccccc1	-2.1% (inactive)	–
CCS(=O)(=O)N1CCCC(C(=O)N2CCc3ccccc3C2)C1 (stereo unspecified)	0% (inactive)	–
N#Cc1ccsc1NC(=O)CSc1nnnn1-c1ccc(O)cc1	50.6% (active)	–
Cc1ccc(NC(=O)c2nsc(Cl)c2Cl)cc1	18.9% (inactive)	–
COc1cccc(C2CC(=O)N3CN(c4cccc(Cl)c4C)CSC3=C2C#N)c1OC (stereo unspecified)	73.5% (active)	–
c1ccc2c(c1)nc(NCCN1CCOCC1)c1nncn12	6.6% (inactive)	–
COc1ccc(-c2nnc(SCC(=O)NC(=O)NCc3ccco3)o2)cc1	-1.1% (inactive)	–
O=C(COC(=O)c1ccc(O)cc1)Nc1cccc(S(=O)(=O)NC2=NCCCCC2)c1	-9.8% (inactive)	–
COC(=O)c1ccc(OCCOc2ccccc2C)cc1	26.5% (inactive)	–
Cc1ccc(NC(=O)c2cc(N3C(=O)C=CC3=O)ccc2Cl)cc1C	59.1% (active)	–
NC(=S)n1[nH]c(-c2ccc([N+](=O)[O-])cc2)c(N=Nc2cccc(Cl)c2)c1=O	64.1% (inactive)	12.7
COc1ccc(-c2nn(-c3ccccc3)cc2C(=O)N/N=C/c2ccc([N+](=O)[O-])o2)cc1	50.6% (inactive)	11.4
O=C1CC(c2ccco2)Cc2nc(Nc3nc(-c4ccccc4)c4ccccc4n3)ncc21 (stereo unspecified)	52.4% (active)	–
COc1ccc(C2CC(=O)N3CN(c4ccccc4F)CSC3=C2C#N)cc1OC (stereo unspecified)	79.9% (inactive)	38.6
c1ccc(Cc2nnc3sc(-c4cccnc4)nn23)cc1	-12.8% (inactive)	–
COc1ccc(NC(=S)Nc2cccc3cnccc23)cc1	77.7% (active)	–
CCOC(=O)c1ccc(-n2cncn2)nc1	-2.2% (inactive)	–
Cc1ccc(-n2c(=O)c3cc4c(=O)n(-c5ccc(C)c(C)c5)c(=O)c4c(C(=O)c4ccc(C(=O)O)cc4)c3c2=O)cc1C	85% (active)	–
Cc1ccc(NC(=S)c2ccccc2)cc1	-6.4% (inactive)	–
COCCCNC(=O)c1cc2c(-c3ccc(Cl)cc3)nn(C)c2s1	13% (inactive)	–

SMILES	inhibition	inhibition [1] [%]
Cc1ccc(C)c(N(C(=O)c2csnn2)C(C(=O)NC2CCCCC2)c2ccccn2)c1 (stereo unspecified)	1.3% (inactive)	–
CCC(=O)N1CCc2cc(S(=O)(=O)CCC(=O)Nc3ccc(OC)c(OC)c3)ccc21	5.3% (inactive)	–
Cc1ccc(NS(=O)(=O)c2cc([N+](=O)[O-])ccc2N/N=C/c2sc(N3CCOCC3)nc2-c2ccccc2)c(C)c1	31.1% (inactive)	–
O=C(CCCSc1ccccc1)Nc1nc(-c2ccco2)c(-c2ccco2)s1	71.8% (inactive)	-7.2
O=C1c2ccccc2C(=O)N1c1cccc(-c2nc3ccccc3o2)c1	19.2% (inactive)	–
Cc1ccc(N=C2NC(=O)S/C2=C\c2ccco2)cc1	29.6% (inactive)	–
c1ccc2c(c1)CCN(c1nc3ccccc3n3cnnc13)C2	3.9% (inactive)	–
CCC1(C)Cc2nc3sc(C(=O)O)c(N)c3cc2CO1 (stereo unspecified)	23.8% (inactive)	–
CC(C)CCN1C(Nc2ccccc2)=NC[C@@H]1C	2.7% (inactive)	–
Cc1cc2nc3c(=O)n(CCc4ccccc4)c(=O)[nH]c3nc2cc1N	36.3% (inactive)	–
Cc1ccc(CSc2nnc(SCC(=O)N/N=C/c3c[nH]c4ccccc34)s2)cc1	59.7% (active)	–
Cc1ccc(-c2nc3ccccc3o2)cc1NC(=O)c1ccc2c(c1)OCO2	-1.5% (inactive)	–
OCc1ccccc1N=c1ssnc1Cl	9.9% (inactive)	–
O=S(=O)(c1ccc(F)c(F)c1)N1CCCc2ccccc21	-1.2% (inactive)	–
COc1ccc(-c2nn(-c3ccccc3)cc2/C=C(\C#N)C(N)=O)cc1[N+](=O)[O-]	43.3% (inactive)	–
Cc1cc(OCC(O)CN2CCCC2)ccc1C(C)C (stereo unspecified)	-5.6% (inactive)	–
CN(CCOc1ccc(Cl)cc1)Cc1cccc(S(=O)(=O)N(C)C)c1	-2.1% (inactive)	–
COc1ccc(C(=O)Nc2ccc(Cl)cc2C(=O)NCCO)cc1	-1.8% (inactive)	–
Cc1cccc(/C=N/NC(=O)NC2CCCCC2)c1	-3.7% (inactive)	–
CN(Cc1ccccc1F)C(=O)c1ccccc1Sc1ccccc1C#N	-14.5% (inactive)	–
Cc1ccn2c(Nc3ccccc3C)c(-c3ccccn3)nc2c1	15% (inactive)	–
COc1ccc(C(=O)/C=C/C(=O)N(CC(=O)NC2CCCCC2)Cc2ccc(F)cc2)c(O)c1	37.7% (inactive)	–

— PubChem BioAssay AID2073 (Sanford-Burnham Center for Chemical Genomics, 2009)
